Results: PubChem BioAssay (EPA / NIEHS)
“And” between values parts separate entries of the source, which are not always exact repeats. Equal entries are not always repeated. The source made the active and inactive calls. How the source made its calls: active means hit-call score of the fitted dose curve at least 0.9, where 1 is the maximum; inactive means score below 0.9.

Experiment: BSK_3C_VCAM1: BioMAP Diversity Plus: 3C Assay for Vascular cell adhesion molecule 1 (VCAM1) Biomarker Activity (AID 2282999)
Details: BioMAP 3C HUVEC, VCAM1 ELISA, cytokine-stimulated; actives raise or lower the signal
Method: BSK_3C is a cell-based, multiplexed-readout assay that uses umbilical vein endothelium, a human vascular primary cell, with measurements taken at 24 hours after chemical dosing in a 96-well plate.BSK_3C_VCAM1 is an assay component measured in the BSK_3C assay. It measures VCAM-1 antibody related to regulation of gene expression using ELISA technology.Data from the assay component BSK_3C_VCAM1 was analyzed into 1 assay endpoint. This assay endpoint, BSK_3C_VCAM1, was analyzed with bidirectional fitting relative to DMSO as the negative control and baseline of activity. Using a type of binding reporter, gain or loss-of-signal activity can be used to understand changes in the signaling as they relate to the gene VCAM1. Furthermore, this assay endpoint can be referred to as a primary readout, because this assay has produced multiple assay endpoints where this one serves a signaling function. To generalize the intended target to other relatable targets, this assay endpoint is annotated to the cell adhesion molecules intended target family, where the subfamily is Immunoglobulin CAM.
The levels of cell surface (or secreted, indicated by the prefix "s") biomarker endpoints were measured by ELISA. Overt cytotoxicity to cells in confluent adherent cultures (all systems other than the BT system) was assessed by measuring total protein levels using sulforhodamine B (SRB) staining in parallel cultures at the time of biomarker measurements, indicated as SRB endpoints. For proliferation assays for adherent cell types, individual cell types are cultured at sub-confluence and relative cell numbers quantified by SRB staining at time points optimized for each system (48 h: 3C and CASM3C systems; 72 h: BT and HDF3CGF systems; 96 h: SAg system). SRB was performed by staining cells with 0.1% SRB after fixation with 10% TCA and reading wells at 560 nm.Viability and proliferation of PBMC (T cells) was quantified by Alamar Blue reduction for the SAg and BT systems. For PBMC viability (referred to as PBMC Cytotoxicity within the assay endpoint names), cells were plated (75,000/well in a 96-well plate) and then chemical samples added for 1 h before addition of activators, SEB and TSST-1 (20 ng/mL final concentration each). Cells were incubated for 90 h. Then, Alamar Blue (20 uL/well) (Invitrogen, Cat DAL1100) was added for 6 h, and the plates were read with a fluorescence microplate reader at 546/580 nm (excitation/emission). For PBMC proliferation, cells were plated and activated as above but incubated for only 16 h prior to addition of Alamar Blue. Plates were read after 6 h.

Row | Structure (SMILES) | outcome | AC50
1 | O=c1[nH]c(Cl)c(Cl)cc1Cl | inactive | –
2 | Clc1ccc(-c2ccccc2)cc1 | inactive | –
3 | CCCOC(=O)c1ccccc1C(=O)OCCC | inactive | –
4 | CC(C)CCCCCCCOP(=O)(Oc1ccccc1)Oc1ccccc1 | – | 11.2 µM (active)
5 | Nc1ccc(-c2ccc(N)c(N)c2)cc1N | inactive | –
6 | CC(C)CCCCCCCOC(=O)c1ccccc1C(=O)OCCCCCCCC(C)C | inactive | –
7 | CCc1cc(C)cc(CC)c1-c1c(OC(=O)C(C)(C)C)n2n(c1=O)CCOCC2 | inactive | –
8 | Oc1ccc(C2(c3ccc(O)cc3)c3ccccc3-c3ccccc32)cc1 | – | 15.6 µM (active) and 14 µM (active)
9 | CNC(=O)Oc1cc(C)c(SC)c(C)c1 | – | 20 µM (active)
10 | O=C(O)CCCc1ccc(N(CCCl)CCCl)cc1 | – | 31.8 µM (active) and 28.7 µM (active)
11 | CC(C)(c1cc(Cl)c(O)c(Cl)c1)c1cc(Cl)c(O)c(Cl)c1 | – | 13.4 µM (active)
12 | CC(C)(C)C(=O)CCl | – | 20 µM (active)
13 | O=[N+]([O-])C=Cc1ccccc1 | – | 6.25 µM (active)
14 | COCC(=O)N(c1c(C)cccc1C)N1CCOC1=O | inactive | –
15 | O=C1C=CC(=O)C=C1 | – | 13.8 µM (active) and 20 µM (active)
16 | CC(C)COP(=O)(OCC(C)C)OCC(C)C | inactive | –
17 | CCCC[N+](CCCC)(CCCC)CCCC | inactive | –
18 | O=[N+]([O-])O | inactive | –
19 | CC(C)(C)C(O)C(Oc1ccc(-c2ccccc2)cc1)n1cncn1 (stereo not drawn) | inactive | –

Row | Structure (SMILES) | outcome | AC50
20 | Cc1ccc(OP(=O)(Oc2ccc(C)cc2)Oc2ccc(C)cc2)cc1 (tested in a mixture with another compound) | inactive | –
21 | C=CC(=O)OCC(CC)CCCC (stereo not drawn) | – | 20 µM (active)
22 | O=S(=O)(c1ccccc1)c1ccccc1 | inactive | –
23 | C=CCN(CC=C)C(=O)C(Cl)Cl | inactive | –
24 | COc1ccc(CO)cc1 | inactive | –
25 | CCC(C)c1cc([N+](=O)[O-])cc([N+](=O)[O-])c1OC(=O)C=C(C)C (stereo not drawn) | – | 20 µM (active)
26 | CCCCCCCCCCCC#N | – | 32.3 µM (active)
27 | CC1(C)[C@H](C(=O)O[C@H](C#N)c2cccc(Oc3ccccc3)c2)[C@@H]1C=C(Br)Br | inactive | –
28 | O=[N+]([O-])c1ccc(Cl)cc1 | inactive | –
29 | O=C(CCl)c1ccccc1 | – | 3.06 µM (active)
30 | O=c1c2ccccc2c(=O)c2c1cc(Cl)c1[nH]c3c([nH]c12)c(Cl)cc1c(=O)c2ccccc2c(=O)c13 | inactive | –
31 | [Cd+2].[Cl-].[Cl-] | inactive | –
32 | COC(C)(C)CCC[C@H](C)C/C=C/C(C)=C/C(=O)OC(C)C | – | 28.8 µM (active)
33 | N#CCCCCC#N | inactive | –
34 | CC(=O)/C=C/c1ccccc1 | – | 20 µM (active)
35 | c1ccc(Nc2ccc3ccccc3c2)cc1 | – | 34.8 µM (active)
36 | O=C1C(Cl)=C(Cl)C(=O)C(Cl)=C1Cl | – | 11.9 µM (active)
37 | O=P1(NCCCl)OCCCN1CCCl (stereo not drawn) | inactive | –
38 | Oc1cc(Cl)ccc1Cl | inactive | –
